From ChEMBL document CHEMBL2218924, “A broad activity screen in support of a chemogenomic map for kinase signalling research and drug discovery” (Biochem J, 2013) come the findings set out here.

Usually residual activity stands for the signal under treatment as a percentage of the control signal.

Experiment [1] addresses Death-associated protein kinase 1 (Homo sapiens) (UniProt P53355). The settings on record: at 10 µM.
In experiment [2] the target is Death-associated protein kinase 2 (Homo sapiens) (UniProt Q9UIK4). To be noted: at 1 µM.
Death-associated protein kinase 2 (Homo sapiens), sequence (Q9UIK4 whole entry, looked up): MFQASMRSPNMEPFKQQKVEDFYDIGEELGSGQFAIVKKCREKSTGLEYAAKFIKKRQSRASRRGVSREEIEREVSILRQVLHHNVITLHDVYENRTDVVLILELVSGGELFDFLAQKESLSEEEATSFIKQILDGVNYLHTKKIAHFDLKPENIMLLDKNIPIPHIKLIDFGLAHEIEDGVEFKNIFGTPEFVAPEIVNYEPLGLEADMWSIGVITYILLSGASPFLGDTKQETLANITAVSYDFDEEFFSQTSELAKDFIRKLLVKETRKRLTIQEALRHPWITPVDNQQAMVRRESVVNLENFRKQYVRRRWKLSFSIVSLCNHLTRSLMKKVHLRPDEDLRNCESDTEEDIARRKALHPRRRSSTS
Experiment [3] shares this target. To be noted: at 10 µM.
The target in experiment [4] is T1, Serine/threonine-protein kinase DCLK2 (Homo sapiens) (UniProt Q8N568).
T1 sequence (whole entry): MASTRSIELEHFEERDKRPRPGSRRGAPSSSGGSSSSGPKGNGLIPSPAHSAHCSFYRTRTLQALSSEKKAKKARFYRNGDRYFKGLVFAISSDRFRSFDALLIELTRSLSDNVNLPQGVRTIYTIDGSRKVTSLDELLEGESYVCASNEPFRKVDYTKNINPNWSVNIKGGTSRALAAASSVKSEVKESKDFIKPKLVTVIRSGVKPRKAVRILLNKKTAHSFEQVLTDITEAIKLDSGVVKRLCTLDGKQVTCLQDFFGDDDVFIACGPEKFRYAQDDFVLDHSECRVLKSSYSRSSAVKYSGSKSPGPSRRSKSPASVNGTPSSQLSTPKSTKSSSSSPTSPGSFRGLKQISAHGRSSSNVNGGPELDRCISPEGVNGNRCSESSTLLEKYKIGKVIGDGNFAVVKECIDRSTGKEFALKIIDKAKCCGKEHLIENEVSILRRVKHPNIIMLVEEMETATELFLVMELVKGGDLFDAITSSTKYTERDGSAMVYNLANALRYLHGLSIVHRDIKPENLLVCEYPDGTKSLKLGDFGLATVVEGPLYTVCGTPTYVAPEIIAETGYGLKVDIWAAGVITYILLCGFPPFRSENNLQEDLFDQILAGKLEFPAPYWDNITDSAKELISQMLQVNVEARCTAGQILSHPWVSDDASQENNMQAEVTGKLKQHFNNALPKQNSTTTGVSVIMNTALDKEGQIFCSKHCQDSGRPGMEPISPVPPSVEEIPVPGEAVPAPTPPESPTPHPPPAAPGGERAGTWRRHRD
To be noted: at 1 µM.

For experiment [5], the target named is T1, Serine/threonine-protein kinase DCLK2 (Homo sapiens). The settings on record: at 10 µM.
Experiment [6] addresses T2, Discoidin domain-containing receptor 2 (Homo sapiens) (UniProt Q16832).
T2 sequence (whole entry): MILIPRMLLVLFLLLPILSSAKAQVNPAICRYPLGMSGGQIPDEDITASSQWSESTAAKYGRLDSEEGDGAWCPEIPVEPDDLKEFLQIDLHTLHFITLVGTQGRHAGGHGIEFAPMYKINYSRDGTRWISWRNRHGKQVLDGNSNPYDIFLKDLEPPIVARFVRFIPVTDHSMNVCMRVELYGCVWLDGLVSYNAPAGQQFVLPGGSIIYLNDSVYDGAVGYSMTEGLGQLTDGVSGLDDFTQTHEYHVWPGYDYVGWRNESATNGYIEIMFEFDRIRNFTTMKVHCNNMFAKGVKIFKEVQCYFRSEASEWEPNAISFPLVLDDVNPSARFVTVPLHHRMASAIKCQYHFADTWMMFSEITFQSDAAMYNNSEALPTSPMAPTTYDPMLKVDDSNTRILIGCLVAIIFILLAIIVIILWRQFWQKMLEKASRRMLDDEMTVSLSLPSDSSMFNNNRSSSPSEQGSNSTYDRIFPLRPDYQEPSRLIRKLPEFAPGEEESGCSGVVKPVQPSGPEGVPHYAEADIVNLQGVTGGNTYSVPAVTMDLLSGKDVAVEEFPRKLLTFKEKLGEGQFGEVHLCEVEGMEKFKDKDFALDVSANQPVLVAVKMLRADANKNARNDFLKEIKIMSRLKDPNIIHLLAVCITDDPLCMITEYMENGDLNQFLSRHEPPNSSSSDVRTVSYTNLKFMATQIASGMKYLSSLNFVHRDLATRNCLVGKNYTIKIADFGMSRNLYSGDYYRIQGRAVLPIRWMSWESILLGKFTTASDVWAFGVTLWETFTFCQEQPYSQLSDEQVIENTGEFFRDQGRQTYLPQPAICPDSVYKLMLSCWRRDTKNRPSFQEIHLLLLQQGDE
The settings on record: at 1 µM.

Experiment [7] concerns the target T2, Discoidin domain-containing receptor 2 (Homo sapiens). The settings on record: at 10 µM.
Experiment [8] concerns the target T3, Myotonin-protein kinase (Homo sapiens) (UniProt Q09013).
T3 sequence (whole entry): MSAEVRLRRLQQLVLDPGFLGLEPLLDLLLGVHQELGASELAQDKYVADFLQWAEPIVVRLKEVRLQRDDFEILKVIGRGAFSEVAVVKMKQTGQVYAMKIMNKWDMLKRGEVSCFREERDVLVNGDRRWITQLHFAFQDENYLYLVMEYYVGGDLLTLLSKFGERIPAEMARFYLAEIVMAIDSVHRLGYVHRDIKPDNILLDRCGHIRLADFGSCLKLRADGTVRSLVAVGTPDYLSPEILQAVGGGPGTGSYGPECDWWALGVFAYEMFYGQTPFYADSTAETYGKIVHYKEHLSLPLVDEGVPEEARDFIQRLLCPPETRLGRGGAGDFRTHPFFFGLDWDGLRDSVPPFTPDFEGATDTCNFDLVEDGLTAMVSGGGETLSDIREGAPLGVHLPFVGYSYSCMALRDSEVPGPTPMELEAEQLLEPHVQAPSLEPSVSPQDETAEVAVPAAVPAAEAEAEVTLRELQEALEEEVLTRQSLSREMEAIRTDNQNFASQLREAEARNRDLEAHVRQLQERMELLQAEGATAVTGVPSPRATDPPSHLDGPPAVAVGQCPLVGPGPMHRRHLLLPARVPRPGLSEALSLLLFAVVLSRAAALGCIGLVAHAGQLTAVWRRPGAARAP
To be noted: at 1 µM.

The target in experiment [9] is T3, Myotonin-protein kinase (Homo sapiens). To be noted: at 10 µM.
For experiment [10], the target named is T4, Serine/threonine-protein kinase 17A (Homo sapiens) (UniProt Q9UEE5).
T4 sequence (whole entry): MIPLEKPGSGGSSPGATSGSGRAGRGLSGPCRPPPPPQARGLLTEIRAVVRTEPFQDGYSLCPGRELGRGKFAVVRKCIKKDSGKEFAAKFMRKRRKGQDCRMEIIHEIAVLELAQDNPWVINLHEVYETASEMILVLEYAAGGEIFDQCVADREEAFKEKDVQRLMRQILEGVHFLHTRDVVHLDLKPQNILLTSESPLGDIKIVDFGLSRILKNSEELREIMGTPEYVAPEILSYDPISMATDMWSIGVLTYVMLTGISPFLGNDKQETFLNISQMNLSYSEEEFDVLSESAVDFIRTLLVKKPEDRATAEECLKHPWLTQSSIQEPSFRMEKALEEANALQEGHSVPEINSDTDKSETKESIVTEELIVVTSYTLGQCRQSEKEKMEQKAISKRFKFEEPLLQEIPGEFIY
The settings on record: at 1 µM.

Experiment [11] has as its target T4, Serine/threonine-protein kinase 17A (Homo sapiens). To be noted: at 10 µM.
Experiment [12] addresses T5, Dual specificity tyrosine-phosphorylation-regulated kinase 2 (Homo sapiens) (UniProt Q92630).
T5 sequence (whole entry): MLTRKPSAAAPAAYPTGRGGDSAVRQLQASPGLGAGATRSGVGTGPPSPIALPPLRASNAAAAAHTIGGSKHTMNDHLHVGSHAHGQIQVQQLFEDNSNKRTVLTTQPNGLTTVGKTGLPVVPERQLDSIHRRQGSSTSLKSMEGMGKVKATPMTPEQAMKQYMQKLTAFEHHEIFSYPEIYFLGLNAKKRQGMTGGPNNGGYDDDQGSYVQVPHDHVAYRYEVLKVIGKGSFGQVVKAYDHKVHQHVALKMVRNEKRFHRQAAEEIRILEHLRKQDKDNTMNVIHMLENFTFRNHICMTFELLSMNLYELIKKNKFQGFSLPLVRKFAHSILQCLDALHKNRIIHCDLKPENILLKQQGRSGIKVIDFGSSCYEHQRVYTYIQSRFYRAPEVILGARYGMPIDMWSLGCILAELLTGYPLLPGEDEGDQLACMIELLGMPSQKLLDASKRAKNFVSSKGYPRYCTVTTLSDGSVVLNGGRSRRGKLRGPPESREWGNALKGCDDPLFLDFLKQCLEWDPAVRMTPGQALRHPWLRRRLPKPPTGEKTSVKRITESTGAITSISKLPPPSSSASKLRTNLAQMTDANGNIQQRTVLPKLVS
The settings on record: at 10 µM.

Experiment [13] concerns the target T6, Ephrin type-A receptor 1 (Homo sapiens) (UniProt P21709).
T6 sequence (whole entry): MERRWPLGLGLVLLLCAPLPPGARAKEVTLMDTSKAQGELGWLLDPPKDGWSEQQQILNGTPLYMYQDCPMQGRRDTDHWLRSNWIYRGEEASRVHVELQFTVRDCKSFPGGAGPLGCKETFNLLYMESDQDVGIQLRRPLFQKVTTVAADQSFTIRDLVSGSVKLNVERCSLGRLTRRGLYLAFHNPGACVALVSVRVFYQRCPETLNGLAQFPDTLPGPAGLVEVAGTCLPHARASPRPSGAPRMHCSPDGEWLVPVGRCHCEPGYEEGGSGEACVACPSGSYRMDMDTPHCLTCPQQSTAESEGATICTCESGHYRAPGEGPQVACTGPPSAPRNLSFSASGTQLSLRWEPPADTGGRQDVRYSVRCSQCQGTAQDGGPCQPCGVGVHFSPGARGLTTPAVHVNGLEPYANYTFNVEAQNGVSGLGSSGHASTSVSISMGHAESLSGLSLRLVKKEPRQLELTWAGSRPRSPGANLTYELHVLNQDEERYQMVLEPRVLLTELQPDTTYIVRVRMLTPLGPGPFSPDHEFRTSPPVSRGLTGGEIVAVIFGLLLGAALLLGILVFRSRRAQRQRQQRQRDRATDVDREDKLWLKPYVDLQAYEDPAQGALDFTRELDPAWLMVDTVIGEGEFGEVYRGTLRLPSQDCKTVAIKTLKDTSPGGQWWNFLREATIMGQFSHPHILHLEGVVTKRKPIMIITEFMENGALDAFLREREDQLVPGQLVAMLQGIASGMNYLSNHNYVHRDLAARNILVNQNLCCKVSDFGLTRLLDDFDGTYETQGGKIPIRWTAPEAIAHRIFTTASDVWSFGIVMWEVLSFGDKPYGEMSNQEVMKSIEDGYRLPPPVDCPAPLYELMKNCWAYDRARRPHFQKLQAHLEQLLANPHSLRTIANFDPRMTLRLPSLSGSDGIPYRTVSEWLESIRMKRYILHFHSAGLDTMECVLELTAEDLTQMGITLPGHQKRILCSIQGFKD
To be noted: at 1 µM.

Experiment [14] concerns the target T6, Ephrin type-A receptor 1 (Homo sapiens). To be noted: at 10 µM.
For experiment [15], the target named is Ephrin type-A receptor 2 (Homo sapiens) (UniProt P29317). The settings on record: at 1 µM.
Ephrin type-A receptor 2 (Homo sapiens), sequence (P29317 whole entry): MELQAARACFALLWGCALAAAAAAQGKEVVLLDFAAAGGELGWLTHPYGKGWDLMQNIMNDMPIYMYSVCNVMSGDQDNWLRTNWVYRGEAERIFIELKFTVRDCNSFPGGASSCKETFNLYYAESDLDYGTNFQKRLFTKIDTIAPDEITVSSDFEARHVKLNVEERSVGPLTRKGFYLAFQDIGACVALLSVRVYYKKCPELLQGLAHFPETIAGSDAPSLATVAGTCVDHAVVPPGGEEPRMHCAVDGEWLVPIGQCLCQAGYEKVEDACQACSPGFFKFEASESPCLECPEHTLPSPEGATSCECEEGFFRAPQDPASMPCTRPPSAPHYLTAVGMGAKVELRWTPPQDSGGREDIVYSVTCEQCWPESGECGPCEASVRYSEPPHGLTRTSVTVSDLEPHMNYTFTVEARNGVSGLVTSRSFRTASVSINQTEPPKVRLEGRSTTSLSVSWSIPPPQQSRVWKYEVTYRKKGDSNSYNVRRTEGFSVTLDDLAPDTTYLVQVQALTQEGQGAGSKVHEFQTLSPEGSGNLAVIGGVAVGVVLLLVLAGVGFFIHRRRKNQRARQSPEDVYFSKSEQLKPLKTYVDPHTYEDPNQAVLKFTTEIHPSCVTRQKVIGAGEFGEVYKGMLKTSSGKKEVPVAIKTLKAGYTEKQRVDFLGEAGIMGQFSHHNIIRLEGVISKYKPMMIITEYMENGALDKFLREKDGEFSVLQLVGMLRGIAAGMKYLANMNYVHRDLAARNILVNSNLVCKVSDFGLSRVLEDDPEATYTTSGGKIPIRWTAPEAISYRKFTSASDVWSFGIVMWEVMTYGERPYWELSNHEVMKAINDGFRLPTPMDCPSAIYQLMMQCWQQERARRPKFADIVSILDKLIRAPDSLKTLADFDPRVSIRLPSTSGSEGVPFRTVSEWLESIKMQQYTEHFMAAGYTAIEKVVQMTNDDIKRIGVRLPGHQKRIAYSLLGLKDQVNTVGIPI
For experiment [16] the target is unchanged. To be noted: at 10 µM.
In experiment [17] the target is T7, Ephrin type-A receptor 3 (Homo sapiens) (UniProt P29320).
T7 sequence (whole entry): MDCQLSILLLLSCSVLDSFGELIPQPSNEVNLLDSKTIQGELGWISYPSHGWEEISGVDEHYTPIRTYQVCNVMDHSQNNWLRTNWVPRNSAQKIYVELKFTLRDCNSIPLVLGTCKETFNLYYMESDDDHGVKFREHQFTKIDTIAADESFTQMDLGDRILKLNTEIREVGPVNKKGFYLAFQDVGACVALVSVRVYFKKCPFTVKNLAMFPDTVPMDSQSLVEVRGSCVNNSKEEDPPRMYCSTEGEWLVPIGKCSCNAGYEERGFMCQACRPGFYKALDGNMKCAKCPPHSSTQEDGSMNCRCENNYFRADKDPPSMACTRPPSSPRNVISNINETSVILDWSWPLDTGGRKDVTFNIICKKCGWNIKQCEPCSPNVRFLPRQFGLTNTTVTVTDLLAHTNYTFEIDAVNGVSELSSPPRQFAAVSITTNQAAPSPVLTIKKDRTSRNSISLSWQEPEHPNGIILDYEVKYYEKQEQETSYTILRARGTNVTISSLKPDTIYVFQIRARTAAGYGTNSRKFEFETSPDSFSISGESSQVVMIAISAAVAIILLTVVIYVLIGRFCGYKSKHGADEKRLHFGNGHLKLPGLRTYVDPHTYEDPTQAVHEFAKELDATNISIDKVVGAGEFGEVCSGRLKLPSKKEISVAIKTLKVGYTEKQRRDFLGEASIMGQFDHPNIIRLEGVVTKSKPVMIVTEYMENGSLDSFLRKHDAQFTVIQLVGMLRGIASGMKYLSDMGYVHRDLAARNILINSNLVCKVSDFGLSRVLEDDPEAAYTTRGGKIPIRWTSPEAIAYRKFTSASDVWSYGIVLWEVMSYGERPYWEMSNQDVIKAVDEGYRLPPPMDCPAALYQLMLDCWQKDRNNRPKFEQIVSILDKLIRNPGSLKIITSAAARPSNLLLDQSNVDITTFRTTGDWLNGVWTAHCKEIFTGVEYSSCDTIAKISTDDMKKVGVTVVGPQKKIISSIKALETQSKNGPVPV
To be noted: at 1 µM.

In experiment [18] the target is T5, Dual specificity tyrosine-phosphorylation-regulated kinase 2 (Homo sapiens). The settings on record: at 1 µM.

Each structure is given as a SMILES string.

Death-associated protein kinase 1 (Homo sapiens), sequence (P53355 whole entry, looked up): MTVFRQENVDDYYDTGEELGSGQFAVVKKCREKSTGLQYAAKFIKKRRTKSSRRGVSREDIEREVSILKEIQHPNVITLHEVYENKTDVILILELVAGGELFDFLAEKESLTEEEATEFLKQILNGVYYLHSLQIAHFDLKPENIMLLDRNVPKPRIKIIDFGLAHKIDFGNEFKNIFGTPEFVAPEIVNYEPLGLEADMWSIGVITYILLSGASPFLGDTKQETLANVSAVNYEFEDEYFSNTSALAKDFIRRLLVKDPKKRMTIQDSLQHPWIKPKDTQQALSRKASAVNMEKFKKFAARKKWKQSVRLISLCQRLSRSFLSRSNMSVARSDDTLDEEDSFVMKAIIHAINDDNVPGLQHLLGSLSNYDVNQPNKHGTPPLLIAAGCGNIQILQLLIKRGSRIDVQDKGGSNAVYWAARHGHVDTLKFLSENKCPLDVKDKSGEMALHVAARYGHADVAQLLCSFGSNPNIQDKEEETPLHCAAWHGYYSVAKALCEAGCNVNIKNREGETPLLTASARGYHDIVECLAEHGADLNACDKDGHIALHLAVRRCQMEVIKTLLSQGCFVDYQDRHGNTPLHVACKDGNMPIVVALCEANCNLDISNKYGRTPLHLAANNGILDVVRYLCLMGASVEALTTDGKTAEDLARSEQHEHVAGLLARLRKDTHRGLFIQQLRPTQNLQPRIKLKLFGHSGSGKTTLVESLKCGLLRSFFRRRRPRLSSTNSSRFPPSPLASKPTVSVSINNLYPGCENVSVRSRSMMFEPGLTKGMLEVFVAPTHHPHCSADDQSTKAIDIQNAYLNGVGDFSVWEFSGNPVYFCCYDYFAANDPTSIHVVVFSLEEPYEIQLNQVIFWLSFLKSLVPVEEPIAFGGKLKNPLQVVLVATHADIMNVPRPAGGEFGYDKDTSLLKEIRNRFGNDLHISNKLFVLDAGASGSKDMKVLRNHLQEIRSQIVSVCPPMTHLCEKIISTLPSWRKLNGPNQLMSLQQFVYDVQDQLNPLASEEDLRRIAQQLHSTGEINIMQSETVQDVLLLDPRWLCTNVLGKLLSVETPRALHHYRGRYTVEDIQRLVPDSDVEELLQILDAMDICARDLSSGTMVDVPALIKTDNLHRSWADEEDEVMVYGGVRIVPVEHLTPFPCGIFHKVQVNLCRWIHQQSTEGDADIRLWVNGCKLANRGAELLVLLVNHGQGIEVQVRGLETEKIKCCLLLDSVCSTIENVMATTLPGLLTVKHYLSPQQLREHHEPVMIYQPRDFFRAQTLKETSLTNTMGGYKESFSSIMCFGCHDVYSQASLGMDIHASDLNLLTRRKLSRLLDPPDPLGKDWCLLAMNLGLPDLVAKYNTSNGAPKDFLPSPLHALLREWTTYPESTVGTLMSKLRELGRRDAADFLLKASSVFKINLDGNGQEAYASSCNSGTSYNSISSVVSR

For `COc1cc2nccc(Oc3ccc(NC(=S)NC(=O)c4ccccc4C)cc3)c2cc1OC`, the residual activity is 76% in experiment [1]; 99% in experiment [2]; 99% in experiment [3]; 82% in [4]; 94% in experiment [5]; 26% in [6]. For the same compound, the residual activity in experiment [7] is 11%; in experiment [8], 138%; in experiment [9] it was 141%; in experiment [10], 129%; in experiment [11] it was 92%; in experiment [12] it was 91%. For the same compound, the residual activity came to 46% in experiment [13]; 24% in experiment [14]; 91% in experiment [15]; 55% in [16]; 98% in experiment [17].

As to `O=C(CCCc1ccc(-c2ccccc2F)cc1)Nc1ccc(O)cc1`, the residual activity in [1] turned out to be 105%; in [2], 102%; in experiment [3], 99%; in experiment [4] it was 133%; in experiment [5] it was 192%; in [6], 99%. Also, the residual activity was 111% in experiment [7]; 108% in [8]; 97% in experiment [9]; 105% in experiment [18]; 91% in [12]; 93% in [13]. Moreover, the residual activity came to 86% in experiment [14], 97% in experiment [15] and 99% in [17].
